# Screens (PubChem BioAssay)
# ATXN2 expr inh = Primary qHTS for Inhibitors of ATXN expression. HEK-293 ATXN2-luciferase reporter, luminescence, 24 h. Potency, µM (titrated, usually from 57 µM), inactives show top-dose activity change, negative = inhibition, usual class: inhibitors. 0.72% of 360,000 active. AID 1745845, 2022; further: on the % scale 0 is the no-effect control and ±100 the full control effect; nearly all actives have a fitted effect of over 55% in size
#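 qHTS (up to 57 uM final) was run with 24 h compound exposure of reporter cells at 37 °C. Each well was multiplexed: SteadyGlo luminescence measured ATXN2-luciferase expression after a fluorogenic Gly-Phe-AFC viability readout (25 uM final).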
# TGFb inhibitor = qHTS for Inhibitors of TGF-b; HepG2 CAGA-GFP TGF-b/SMAD3 reporter, GFP fluorescence, 18 h; TGF-beta stimulated, 500 pg/mL final; Potency, µM (top dose mostly 46.1 µM), without a hit: top-dose activity, negative = inhibition, usual class: inhibitors; 1.2% of 410,000 active; further: on the % scale 0 is the no-effect control and ±100 the full control effect; nearly all actives have a fitted effect of over 65% in size
#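 Read-out: total well GFP (ex488/em500-530) summed from mean per-cell fluorescence. Cells: HEPG2 CAGA-GFP, 1% FBS DMEM, 18 h at 37 degrees C with 500 pg/mL final TGF-beta. Unstimulated wells served as the full-inhibition control; stimulated DMSO wells = 0%.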
# HepG2 tox-1 = qHTS for Inhibitors of TGF-b: Cytotox Counterscreen | HepG2 CAGA-GFP viability, ATP luminescence, 18 h | 0.76% of 410,000 active | Potency, µM (series often up to 46.1 µM), for inactives: at the top dose activity change, negative = cytotoxicity, most hits filed as cytotoxic | AID 588856, 2011
#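 CellTiter-Glo luminescence gave cytotoxicity after 18 hours at 37 degrees C. The cells were HepG2 CAGA-GFP in 1% FBS DMEM, stimulated with 500 pg/mL TGF-beta after compound addition. %Activity was normalised to no-cell wells (complete cell-killing) and DMSO (no toxicity), and curves were fitted and classified.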
# ATXN viability = Viability Counterscreen for Primary qHTS for Inhibitors of ATXN expression. S2 cells (HEK-293 line with an ATXN2-luciferase reporter) viability, CellTiter-Fluor protease fluorescence, 24 h. Potency, µM (series often up to 56.7 µM), hits mostly cytotoxic. 0.49% of 400,000 active; further: nearly all actives have a fitted effect of over 40% in size
# TGFb confirm = qHTS for Inhibitors of TGF-b: Confirmation of Cherry Picks | shares compounds with TGFb inhibitor | HepG2 CAGA-GFP TGF-b reporter, GFP fluorescence, 18 h; cells stimulated with TGF-beta, 500 pg/mL | Potency, µM (series often up to 46.1 µM), for inactives: top-dose activity, negative = inhibition, actives largely listed as inhibitors | 63% of 1,600 active | AID 720534, 2013; further: on the % scale 0 is the no-effect control and ±100 the full control effect; nearly all actives have a fitted effect of over 65% in size
# HepG2 tox-2 = qHTS for Inhibitors of TGF-b: Cytotox Counterscreen for Cherry Picks; shares compounds with TGFb inhibitor; HepG2 CAGA-GFP viability, ATP luminescence, 18 h; cells stimulated with TGF-beta, 500 pg/mL; Potency, µM (series often up to 46.1 µM), inactives show top-dose activity, negative = cytotoxicity, usual class: inhibitors; 27% of 1,600 active; AID 720535, 2013; further: on the % scale 0 is the no-effect control and ±100 the full control effect; nearly all actives have a fitted effect of over 70% in size
# CCL64 TGFb inh = qHTS for Inhibitors of TGF-b: CCL64 Cells Orthogonal Assay for Cherry Picks; shares compounds with TGFb inhibitor; CCL64 CAGA-GFP reporter, TGF-b stimulated, GFP fluorescence, 18 h; Potency, µM (top dose mostly 46.1 µM), for inactives: at the highest dose activity, negative = inhibition, usual class: inhibitors; 41% of 1,600 active; AID 720536, 2013; further: nearly all actives have a fitted effect of over 65% in size
# TGFb COP inh = qHTS for Inhibitors of TGF-b: Hit Validation in HepG2 Cells using COP promoter; shares compounds with TGFb inhibitor; HepG2 COP-GFP TGF-b reporter, GFP fluorescence, 18 h; cells stimulated by added recombinant TGF-beta; Potency, µM (series often up to 46.1 µM), without a hit: top-dose activity, negative = inhibition, usual class: inhibitors; 3% of 1,600 active; further: nearly all actives have a fitted effect of over 70% in size
# * hit, by the source's call; i = inactive; ? = inconclusive; . = not tested or not shown; [ ] = dose if it differs, or a comment. Compounds with a hit are over-represented: about 2.3% of the library has one in this group of screens. The call rests on the fitted dose curve; in most records, active means well fitted curve in the direction sought with a large enough effect; inconclusive means small, poorly fitted or top-dose-only effect, or another doubt; inactive means no such curve, though single readings can be large; an effect the other way counts as inactive or inconclusive. Potency means the concentration at half of the fitted maximal effect.
SMILES,ATXN2 expr inh,TGFb inhibitor,HepG2 tox-1,ATXN viability,TGFb confirm,HepG2 tox-2,CCL64 TGFb inh,TGFb COP inh
NC(=O)c1c(NC(=O)c2noc3c2CCCC3)sc2c1CCCC2,.,-1%,4%,.,.,.,.,.
O=C(NCc1ccncc1)c1ccc2nc(Cc3ccccc3F)oc2c1,-4%,?,2%,i,?,-14%,16%,-18%
COc1ccc(S(=O)(=O)n2nc(-c3ccc(Cl)cc3)cc2N)cc1,-34%,13µM*,-18%,?,?,?,?,32%
COc1ccccc1/C=C1\C=Cc2ccccc21,.,-18%,-13%,.,.,.,.,.
COc1ccc(Cc2[nH]n3c(=O)cc(C)nc3c2-c2ccccc2)cc1,?,-2%,-19%,?,.,.,.,.
O=C(Nc1nc2ccc(F)cc2s1)C1CCN(S(=O)(=O)c2cc([N+](=O)[O-])ccc2Cl)CC1,?,11µM*,3%,i,9.2µM*,?,9.2µM*,28%
c1ccc(Sc2ncnc3ccccc23)cc1,27%,10µM*,-36%,i,10µM*,?,?,40%
Cc1ccc(NC(=O)c2ccc([N+](=O)[O-])s2)cc1S(=O)(=O)N1CCOCC1,?,7.1µM*,-158%,i,6.5µM*,?,?,26%
COc1ccc(NC(=O)CCCSc2nc(-c3ccco3)cc(C(F)(F)F)n2)cc1OC,-31%,?,-4%,?,?,-11%,-28%,3%
COc1ccc(C(=O)/C(C#N)=N/Nc2cccc([N+](=O)[O-])c2)cc1,.,10µM*,-19%,11µM*,5.2µM*,?,8.2µM*,46%
Nc1cc(Cl)ccc1Oc1ccccc1,-17%,-2%,-15%,i,.,.,.,.
Nc1ncc(Br)cc1S(=O)(=O)Nc1cc(C(F)(F)F)cc(C(F)(F)F)c1,0%,5.6µM*,-51%,?,6.5µM*,12µM*,?,35%
CCN(C(=O)COC(=O)c1ccccc1Nc1ccccc1)c1c(N)n(Cc2ccccc2)c(=O)[nH]c1=O,.,18µM*,-9%,?,21µM*,-24%,?,8%
COc1cc(OC)c(OC)cc1/C=C/c1ccc2ccccc2[n+]1C,.,-3%,-32%,.,.,.,.,.
COc1ccc(S(=O)(=O)N2CCOCC2)cc1NC(=O)CSc1nnc(N)s1,5%,?,5%,i,-12%,3%,3%,5%
Cc1ccc(CSc2nc3ccc(NC(=O)COc4ccccc4F)cc3s2)cc1,6%,-30%,-8%,i,.,.,.,.
Cc1ccc(NC(=O)c2cc(S(=O)(=O)N(C)C)ccc2N2CCCC2)cc1F,0%,10µM*,-1%,i,13µM*,-15%,18µM*,-11%
S=C(Nc1ccccn1)c1ccccn1,5%,7.1µM*,-62%,i,-22%,?,?,6%
Oc1ccc(C[C@H]2CNC(=S)N2CC2CCCN2C[C@H](Cc2ccc(O)cc2)N2C[C@H](Cc3ccccc3)N(CC3CCCCC3)C2=S)cc1 (stereo partly drawn),?,7.9µM*,-1%,?,6.5µM*,?,?,-5%
O=C(C1CCC(CNS(=O)(=O)c2cccc3nsnc23)CC1)N1CC=C(c2ccccc2)CC1 (stereo not drawn),?,8.9µM*,-52%,i,?,?,?,12%
CC(=O)Oc1c(Br)cc(N(C(C)=O)S(=O)(=O)c2ccccc2)c2ccccc12,?,8.9µM*,-91%,i,16µM*,?,13µM*,?
Cc1c(C(=O)N(C)Cc2cccc3ncccc23)cnn1-c1nccc(-c2ccccc2F)n1,.,.,.,i,.,.,.,.
O=C(N/N=C/c1ccccc1)c1ccc2c(c1)OCO2,-20%,-8%,-41%,i,.,.,.,.
S=Cc1ccc(/C=C/c2ccnc3ccccc23)cc1,.,1%,-32%,.,.,.,.,.
C1Cc2[nH]nc(-c3nn[nH]n3)c2C1,-7%,.,.,.,.,.,.,.
SMILES,ATXN2 expr inh,TGFb inhibitor,HepG2 tox-1,ATXN viability,TGFb confirm,HepG2 tox-2,CCL64 TGFb inh,TGFb COP inh
O=C(COC(=O)CNC(=O)C1CCCCC1)NC1CCCC1,.,10%,4%,.,.,.,.,.
CCN(Cc1ccncc1)Cc1ccc2c(c1)CN(C(=O)c1cccc(-n3nc(C)cc3C)c1)CCO2,.,.,.,i,.,.,.,.
Cc1ccc(NC(=O)Nc2nnc(-c3ccccc3)o2)cc1,-1%[11.3 µM],0%,13%,i,.,.,.,.
CCOC(=O)N/N=C/c1cn(Cc2ccc(Cl)cc2)c2ccccc12,4%,13µM*,-42%,i,4.1µM*,2.6µM*,5%,42%
COc1ccc(CCNC(=O)c2ccc(-c3ccc([N+](=O)[O-])cc3Cl)o2)cc1OC,-35%,10µM*,-24%,i,21µM*,?,9.2µM*,32%
COc1ccc(-c2csc(NCCc3nc4cc(Cl)c(N5CCCCC5)cc4n3CCOCCO)n2)cc1,?,?,-12%,?,.,.,.,.
CCC1=Nc2cc(C(=O)NCc3ccco3)ccc2Sc2ccc(C)cc21,-5%,?,-25%,i,2.3µM*,-18%,1.5µM*,11%
O=S(=O)(Nc1cccc2ccccc12)c1cccc2ccccc12,.,?,-28%,.,.,.,.,.
COc1cc(OC)nc(O[C@H](C(=O)O)C(OC)(c2ccccc2)c2ccccc2)n1,8%,.,.,i,.,.,.,.
